N-glyco inh: blocks N-linked glycosylation in D54 reporter cells; 360,000 compounds, 0.23% hits; reporter increase, % at 12.5 µM; AID 588692; D54 ERlucT glycosylation luciferase reporter, 24 h; percent of 100 nM tunicamycin response;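 active = mean luciferase reporter signal, scaled so untreated is 0 and the glycosylation-blocking control 100, at or above a set limit in every replicate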;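 also: luciferase carries N-glycosylation sites so blocking glycosylation raises the light; 0% = median of neutral control wells and 100% = median of 100 nM tunicamycin wells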
Vif imaging: inhibitors of HIV Vif; HEK293T cells, Vif self-association by quenched fluorescence, imaging, 24 h; inhibition, % at 7.49 µM; 340,000 compounds, 0.35% hits; AID 602346; in the data active = inhibition above about 50%, passing the limit was not always enough
ARNT-TACC3 inh: disruptors of human ARNT/TACC3 interaction | AlphaScreen His-ARNT PAS-B/GST-TACC3 binding, luminescence; TACC3 fragment carries E629A point mutation | inhibition, % at 9.99 µM | 390,000 compounds, 0.66% hits;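 active = mean inhibition of replicates at least 50% and at least half of replicates each reaching 50%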;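 also: 0% = complete ARNT plus TACC3 wells and 100% = ARNT alone without TACC3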
aDG glyco act: alpha-DG glycosylation activation; Pro5-aDG cells, alpha-DG glycosylation AlphaScreen (IIH6); 0% Pro5, 100% B10-LARGE cell signal; activation, % at 10 µM; 360,000 compounds, 0.22% hits; AID 624168;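 active = activation of at least 8% versus controls, or a plate z-score of at least 8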;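 also: Pro5 are CHO cells carrying HIG-tagged alpha-DG that lacks glycosylation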
H9c2 protect: myocardial damage modulation in H9c2 cells | H9c2 cardiomyocytes, H2O2 injury protection, ATPLite, 2 h | protection from H2O2 cell death, % at 20 µM | 360,000 compounds, 0.63% hits;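 active = compounds giving at least 50% protection of heart cells from peroxide-induced death in the single-dose screen, raw or plate-pattern-corrected value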;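 also: 0% = DMSO wells with peroxide and 100% = DMSO wells without peroxide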
aDG conf: confirmation of alpha dystroglycan glycosylation activators | activation, % at 10 µM (by protocol) | AID 651671 | 600 compounds, 17% hits | Pro5-aDG cells, alpha-DG glycosylation, IIH6 AlphaLISA; scaled to LARGE-overexpressing B10 cells as 100% | shares compounds with aDG glyco act;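 active = activation of at least 7% in one or more replicates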;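 also: cells exposed to compound for two days before detection; 0% = DMSO-treated Pro5 cells and 100% = DMSO-treated B10-LARGE cells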
Numbers without * were called inactive; nt = no result shown. This is a sample that favours compounds with a hit; in the whole collection about 1.7% have one here.

SMILES | N-glyco inh | Vif imaging | ARNT-TACC3 inh | aDG glyco act | H9c2 protect | aDG conf
C[C@@H]1CN([C@H](C)CO)C(=O)Cc2cc(NC(=O)Cc3cn(C)c4ccccc34)ccc2O[C@@H]1CN(C)S(=O)(=O)c1ccc(F)cc1 | nt | nt | 3 | nt | nt | nt
COC(=O)C1=C(C)NC(=S)NC1c1ccc(OC(=O)c2ccco2)cc1 (configuration not stated) | 1 | -1 | 8 | 5.3* | 5 | 2
Cc1ccc2cc(CN(CC3CCCO3)S(=O)(=O)c3c(C)ccc4nsnc34)c(=O)[nH]c2c1 (configuration not stated) | 0 | 12 | -5 | 0 | 6 | nt
Cc1cncn1CCc1nc2c3ccccc3nc(SCC(=O)Nc3cccc(Cl)c3)n2n1 | -3 | -1 | 6 | 8.7* | -23 | 5.3*
Cc1noc(C)c1S(=O)(=O)Nc1ccc2c(c1)C(=O)N([C@H](C)CO)C[C@@H](C)[C@H](CN(C)C(=O)Nc1cccc3ccccc13)OCCCC[C@@H](C)O2 | nt | nt | 18 | nt | nt | nt
C[C@H](CO)N1C[C@H](C)[C@@H](CN(C)S(=O)(=O)c2ccc(Cl)cc2)Oc2c(NC(=O)C3CCOCC3)cccc2C1=O | nt | nt | -4 | nt | nt | nt
CCc1ccc(C2C(C#N)=C(N)SC(N)=C2C#N)cc1 | -1 | 3 | -6 | 1 | -4 | nt
O=C(CNC(=O)c1ccccc1F)NCc1ccncc1 | 2 | 2 | nt | 5.9* | -2 | 1
Cc1noc(C)c1NC(=O)Nc1ccc2c(c1)CC(=O)N([C@@H](C)CO)C[C@@H](C)[C@@H](CN(C)S(=O)(=O)c1ccc(Cl)cc1)O2 | nt | nt | 1 | nt | nt | nt
Nc1ccc(C(=O)Nc2ccccc2C(=O)O)cc1 | 1 | 1 | 12 | 0 | -4 | nt
Cc1noc(C)c1S(=O)(=O)Nc1ccc2c(c1)C(=O)N([C@@H](C)CO)C[C@H](C)[C@@H](CN(C)S(=O)(=O)c1cccs1)O2 | nt | nt | -7 | nt | nt | nt
CC(=O)c1ccc(NC(=O)C2CCCC2)cc1 | 0 | -12 | 19 | 2.1* | 0 | -1
O=S(=O)(c1ccccc1)N1CC[C@@H]2[C@H]1c1cc(-c3ccccc3F)ccc1N[C@@H]2CO | nt | nt | 11 | nt | nt | nt
Cc1cccc2cc(CN(CCCN(C)C)C(=S)NCCc3ccccc3)c(=O)[nH]c12 | -2 | -2 | 0 | 4.7* | 16 | 1
Nc1nnc(-c2ccc([N+](=O)[O-])o2)s1 | 7 | -16 | -22 | 7.9* | -2 | 4.0*
CCCC#Cc1cnc2c(c1)C(=O)N([C@H](C)CO)C[C@H](C)[C@@H](CN(C)C(=O)C1CCOCC1)O2 | nt | nt | -6 | nt | nt | nt
CCC1CCCCN1C(=O)CN1C(=O)c2ccccc2S1(=O)=O (configuration not stated) | -2 | -3 | 16 | 3.3* | 1 | 0
C[C@H]1CN([C@@H](C)CO)C(=O)c2cc(C#CC3(O)CCCC3)cnc2O[C@H]1CN(C)C(=O)Nc1ccc2c(c1)OCO2 | nt | nt | -3 | nt | nt | nt
Cc1cccc(N=C2NC(=O)CS2)c1 | 0 | 3 | -3 | 6.4* | -2 | 1
COc1ccc(S(=O)(=O)N2C[C@H](O)COC[C@@H]3O[C@@H](CC(=O)NCCCN4CCOCC4)CC[C@H]32)cc1 | nt | nt | -7 | nt | nt | nt
CCNc1nc(NCC)nc(OCC(=O)O)n1 | 1 | 6 | -7 | 0 | 1 | nt
CC(=O)N1CCCc2cc(S(=O)(=O)N3CCC(C)CC3)ccc21 | 0 | -3 | 8 | 23* | 0 | -1
CCCCCOc1ccc(/C(C)=N/NC2=NCCN2)cc1 | 1 | 4 | 4 | 1.6* | -9 | 8.6*
CNc1nc(-c2c[nH]c3ccccc23)cs1 | 2 | 4 | -58 | 11* | -1 | 7.9*
CC(C)C(=O)Nc1ccc2c(c1)C(=O)N(C)[C@@H]1CC[C@@H](CC(=O)NCc3ccccc3F)O[C@H]1CO2 | nt | nt | -5 | nt | nt | nt
SMILES | N-glyco inh | Vif imaging | ARNT-TACC3 inh | aDG glyco act | H9c2 protect | aDG conf
Cc1ccc(C(=O)Oc2cccnc2)cc1[N+](=O)[O-] | 0 | 2 | 1 | 0 | 0 | nt
O=C(CSc1nc2ccccc2s1)CSc1nc2ccccc2s1 | 2 | 7 | 4 | 6.8* | -3 | -1
CSCCC(NS(=O)(=O)c1ccccc1)C(=O)OCc1nc2ccsc2c(=O)[nH]1 (configuration not stated) | -1 | 29 | nt | 0 | 18 | nt
CCCC(=O)c1ccc(N2CCN(C(=O)c3ccccc3Br)CC2)c(F)c1 | -3 | -16 | -5 | 5.2* | -26 | 0
O=C(Nc1cccc(F)c1)N1CCCCN2[C@H](C1)[C@H](c1ccc(C#CC3CC3)cc1)[C@@H]2CO | nt | nt | 5 | nt | nt | nt
c1ccc(Oc2nc(-c3ccccn3)nc3ccccc23)cc1 | 5 | -7 | nt | 2.4* | -5 | 2.8*
O=C(C1CCN(c2nnc(-n3cccc3)s2)CC1)N1CCN(c2cccc(C(F)(F)F)c2)CC1 | 0 | nt | -1 | 8.0* | -16 | 0
COc1ccccc1N=c1oc2c(OC)cccc2cc1C(=O)NCc1ccco1 | 0 | -9 | -15 | 0 | 6 | nt
NC(=S)NNc1ccnc2cc(Cl)ccc12 | -3 | 2 | 8 | 0 | -9 | nt
Cc1nc2sccn2c(=O)c1S(=O)(=O)NCc1ccccc1Cl | 1 | 2 | 1 | 10* | -4 | 1
Cc1cc2ccccc2n1CCNC(=O)C1CC1 | 0 | -7 | 6 | 7.8* | 10 | 0
C[C@@H]1CCCCO[C@@H](CN(C)S(=O)(=O)c2cccs2)[C@H](C)CN([C@@H](C)CO)C(=O)c2cc(NS(=O)(=O)c3ccccc3)ccc2O1 | nt | nt | 20 | nt | nt | nt
CC(Oc1cccc(Cl)c1)C(=O)Nc1ccc(S(=O)(=O)N(C)C2CCN(C)CC2)cc1 (configuration not stated) | -1 | -3 | 4 | 5.7* | -1 | 5.3*
C[C@H]1CN([C@@H](C)CO)C(=O)c2cc(Br)cnc2O[C@H]1CN(C)C(=O)c1ccccc1 | nt | nt | -3 | nt | nt | nt
COc1cc(N)c2ncsc2c1 | 2 | 38 | 14 | 9.7* | -6 | 1
CCc1nc2ccc(C(=O)NC3CCN(Cc4ccccc4)CC3)cn2c1N(C)Cc1cc2ccccc2s1 | -7 | 0 | nt | 6.4* | -30 | 11*
CCCc1cc(=O)oc2cc(OCC(=O)N3CC[C@@]4(O)CCCC[C@H]4C3)ccc12 | 0 | -9 | nt | 0 | 3 | nt
O=C(CNC(=O)c1cccc(F)c1)N/N=C/c1ccc([N+](=O)[O-])s1 | 0 | 4 | nt | 11* | -2 | 3
CO[C@H]1CN(C)C(=O)c2cc(NC(=O)Cc3ccccc3)ccc2OC[C@H](C)N(C(C)=O)C[C@@H]1C | nt | nt | -3 | nt | nt | nt
CCN1CCc2c(sc(NC(=O)c3ccc(S(=O)(=O)N4CCCC4)cc3)c2C(=O)NC)C1 | -12 | -8 | 3 | 47* | -14 | 0
Cc1cc(/C=C2\C(=N)N3N=C(C(C)C)SC3=NC2=O)c(C)n1Cc1ccccc1 | 4 | -1 | -6 | 0 | -1 | nt
Cc1c(C(=O)N/N=C/c2ccncc2)nnn1-c1nonc1N | 2 | -1 | -6 | 0 | 6 | nt
